Among the test systems are T-47D breast; BT-549 breast; MDA-MB-435 melanoma; MCF7 breast; HCT-116 colon; HCC-2998 colon; KM12 colon; SW-620 colon.
Holding throughout (assay): NCI-60 one-dose screen, 48 h (100 = growth as untreated, 0 = no growth, -100 = all killed)
Settings in all cases: 10 µM unless noted

SMILES strings stand for the structures. Compounds without any hit were thinned out: in the full panel of roughly 83,000, 20% have a hit.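 48-hour exposure, single concentration, 96-well plates; percent growth endpoint where 0 means no net growth. Active: below 10.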 A number with no mark means an inactive call. Activity calls are given as the source filed them.

As for `COc1ccc([C@@H]2C(=O)N(c3cc(OC)c(OC)c(OC)c3)[C@H]2c2ccc(OC)c(O)c2)cc1`, the growth is 94.9% in the assay on T-47D breast; -30.1% (active) in the assay with BT-549 breast; -15.4% (active) in the assay on MDA-MB-435 melanoma; 10.6% with MCF7 breast; 6.47% (active) in the assay on HCT-116 colon; 17% in the assay with HCC-2998 colon. In addition, in the assay on KM12 colon, the growth is 10.7%.

On to `COc1ccc(NC(=O)CCCCCCNC(=O)C(O)(O)C(F)(F)F)cc1`, for which the growth is 18.7% in the assay on T-47D breast; 76.4% with BT-549 breast; 38.8% in the assay with MDA-MB-435 melanoma; 38.4% in the assay on MCF7 breast; 7.44% (active) in the assay on HCT-116 colon; 55.9% in the assay on HCC-2998 colon. In the assay with KM12 colon, the growth was 41.6%.

Regarding `C#CCOc1cccc(-c2nc(N)nc(Nc3ccccc3SSc3ccccc3Nc3nc(N)nc(-c4cccc(OCC#C)c4)n3)n2)c1`, the growth in the assay on T-47D breast was 40.5%; in the assay on BT-549 breast it was 58.8%; in the assay on MDA-MB-435 melanoma, 72.7%; with SW-620 colon, 71.4%; with MCF7 breast it was 61.2%; with HCC-2998 colon, 94.6%. In addition, the growth in the assay on KM12 colon is 3.92% (active).

`Clc1ccc2c(N/N=C/c3c[nH]c4ccccc34)ccnc2c1`: the growth in the assay with T-47D breast is -54.5% (active); in the assay with BT-549 breast, -89.1% (active); with MDA-MB-435 melanoma it was -92.9% (active); in the assay on MCF7 breast it was -72% (active); with HCT-116 colon, -91.9% (active); in the assay on HCC-2998 colon, -92.3% (active). For the same compound, in the assay with KM12 colon, the growth was -77.2% (active).

Turning to `CC1=C(C)C(=O)C(Nc2cccc(C)c2)=C(Br)C1=O`, the growth in the assay on T-47D breast is 4.47% (active); with BT-549 breast it was 106%; in the assay on MDA-MB-435 melanoma it was 109%; in the assay with MCF7 breast it was 75.7%; with HCT-116 colon, 76.9%; in the assay on HCC-2998 colon it was 111%. In addition, in the assay with KM12 colon, the growth was 105%.

`O=C1C(SCc2ccccc2)=C(Cl)CN1c1ccccc1`: the growth in the assay with T-47D breast is 88%; in the assay with BT-549 breast it was 108%; in the assay with MDA-MB-435 melanoma it was 96.8%; with SW-620 colon, 102%; in the assay on MCF7 breast, 40.6%; in the assay on HCC-2998 colon, 103%. The growth with KM12 colon is 98.3%.

Regarding `O=C(N/N=C\c1ccc([N+](=O)[O-])cc1)c1ccc2nc(-c3ccc(Br)cc3)[nH]c2c1`, the growth was 9.87% (active) with T-47D breast; 6.72% (active) in the assay with BT-549 breast; 23.9% in the assay with MDA-MB-435 melanoma; 5.34% (active) in the assay with SW-620 colon; -4.44% (active) in the assay on MCF7 breast; 5.66% (active) with HCC-2998 colon. Further, the growth in the assay with KM12 colon was 11.7%.

With `CN1CCC[C@]2(C)[C@H]3CC[C@@H]4[C@@H]5[C@H]6OC[C@@]5(CCC6(C)C)CC[C@@]4(C)[C@]3(C)CC[C@H]2C1(C)C`, the growth with T-47D breast is 54.9%; in the assay on BT-549 breast, 96.8%; with MDA-MB-435 melanoma, 69.8%; in the assay on MCF7 breast, 8.03% (active); with HCT-116 colon it was 15.4%; in the assay on HCC-2998 colon, 45.8%. Moreover, in the assay on KM12 colon, the growth was 79.1%.

For the compound `Cc1cc(Br)ccc1-n1cc(C#N)c(N)c1C(=O)c1ccc(Br)cc1`, the growth with T-47D breast is 101%; in the assay with BT-549 breast it was 89.8%; in the assay on MDA-MB-435 melanoma, 100%; with SW-620 colon it was 117%; in the assay with MCF7 breast, 95.2%; with HCC-2998 colon, 110%. The growth with KM12 colon is 107%.

Take `CCc1cc(OC(=O)N2CCC(N3CCCCC3)CC2)ccc1Nc1cc(-c2ccc(-n3cccn3)cc2)[nH]n1`: the growth was 97.2% in the assay on T-47D breast; 87.6% with BT-549 breast; 37.3% in the assay with MDA-MB-435 melanoma; 6.81% (active) in the assay with MCF7 breast; -64.1% (active) in the assay with HCT-116 colon; 83.8% with HCC-2998 colon. Besides, the growth in the assay with KM12 colon is 70.1%.

In the case of `CC(C)NC(=O)c1cc(-c2ccc(NC(=O)Nc3ccc(F)c(C(F)(F)F)c3)cc2)nc2cccnc12`, the growth in the assay on T-47D breast was 80.3%; in the assay with BT-549 breast, 100%; in the assay on MDA-MB-435 melanoma it was 91.3%; in the assay with MCF7 breast it was 91.8%; in the assay on HCT-116 colon, 81.9%; with HCC-2998 colon, 115%. For the same compound, the growth in the assay with KM12 colon is 89.6%.

Consider `Cc1ccc(/C=N/Nc2nc(Nc3ccccc3)nc(Nc3ccc(S(N)(=O)=O)cc3)n2)cc1`, for which the growth was 54.5% in the assay with T-47D breast; 76.5% in the assay on BT-549 breast; 69.4% in the assay with MDA-MB-435 melanoma; 92.3% in the assay on SW-620 colon; 26.5% in the assay on MCF7 breast; 74.1% in the assay on HCC-2998 colon. In addition, the growth in the assay on KM12 colon was 66%.

Take `CC[C@]12C=CCN3CC[C@]4(C(=C(C(=O)OC)C1)Nc1cc5c(cc14)[C@@H]1[C@H](O5)[C@@H](O)[C@@]4(CC)CC(C(=O)OC)=C5Nc6cc(O)ccc6[C@@]56CCN1C46)C32` (some centres undefined): the growth in the assay with T-47D breast is 6.91% (active); in the assay with BT-549 breast it was 18.8%; with MDA-MB-435 melanoma, -38.2% (active); in the assay on SW-620 colon, 2.78% (active); with MCF7 breast it was 3.26% (active); with HCC-2998 colon it was -64.8% (active). Besides, in the assay on KM12 colon, the growth is -30.2% (active).

Consider `N#Cc1nc(-c2ccc(Cl)cc2)oc1N1CCC(S(=O)(=O)N2CCOCC2)CC1`, for which the growth in the assay on T-47D breast was 103%; with BT-549 breast, 103%; in the assay on MDA-MB-435 melanoma, 99%; in the assay with MCF7 breast it was 94.3%; with HCT-116 colon, 101%; in the assay on HCC-2998 colon, 102%. For the same compound, in the assay with KM12 colon, the growth was 105%.

`CCOP(=O)(OCC)OC[C@]12CCC(C)(C)CC1C1=CC[C@@H]3[C@@]4(C)CCCNC(C)(C)[C@@H]4CC[C@@]3(C)[C@]1(C)CC2` (some centres undefined): the growth in the assay on T-47D breast is 79.2%; with BT-549 breast, 104%; with MDA-MB-435 melanoma, 90.6%; with MCF7 breast, 35.1%; in the assay on HCT-116 colon it was 20.4%; in the assay with HCC-2998 colon, 26.6%. Also, the growth with KM12 colon is 88.7%.

On to `O=S(=O)(NCCCNc1nccc(-c2[nH]c(-c3ccccc3)nc2-c2ccc(F)c(O)c2)n1)c1ccc(C(F)(F)F)cc1`, for which the growth was 50.7% with T-47D breast; 55.9% in the assay with BT-549 breast; -40.6% (active) in the assay on MDA-MB-435 melanoma; 59.8% with SW-620 colon; 7.95% (active) in the assay on MCF7 breast; 97.8% in the assay with HCC-2998 colon. Further, the growth in the assay with KM12 colon is 36.6%.

Regarding `COc1cc(-c2nc(-c3ccccc3)[nH]c2-c2ccnc(NCCCNS(=O)(=O)c3ccc(C)cc3)n2)ccc1F`, the growth with T-47D breast is 57.3%; in the assay on BT-549 breast, 119%; with MDA-MB-435 melanoma, 68.5%; in the assay on MCF7 breast, 65.4%; in the assay on HCT-116 colon it was 72.3%; with HCC-2998 colon, 153%. The growth in the assay with KM12 colon was 90.1%.
